Measured values as given in PMC4336329 (PLoS ONE, 2015).
Hit rate of the full screen: of about 310,000 compounds, about 14,000 (4.5%) showed an effect of 50% or more. Effects have a minus sign here. This is one part of a sample in which strong results are shown more often than they occur.

biological target: human ether-à-go-go-related gene (hERG) potassium channel (human, UniProt Q12809); experiment: primary screen, population patch clamp on CHO cells stably expressing hERG; higher = less effect of the substance
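Note: peak tail current of the secondary pulse compared with the same well before compound.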

Chain of human ether-à-go-go-related gene (hERG) potassium channel (Q12809 whole entry, looked up): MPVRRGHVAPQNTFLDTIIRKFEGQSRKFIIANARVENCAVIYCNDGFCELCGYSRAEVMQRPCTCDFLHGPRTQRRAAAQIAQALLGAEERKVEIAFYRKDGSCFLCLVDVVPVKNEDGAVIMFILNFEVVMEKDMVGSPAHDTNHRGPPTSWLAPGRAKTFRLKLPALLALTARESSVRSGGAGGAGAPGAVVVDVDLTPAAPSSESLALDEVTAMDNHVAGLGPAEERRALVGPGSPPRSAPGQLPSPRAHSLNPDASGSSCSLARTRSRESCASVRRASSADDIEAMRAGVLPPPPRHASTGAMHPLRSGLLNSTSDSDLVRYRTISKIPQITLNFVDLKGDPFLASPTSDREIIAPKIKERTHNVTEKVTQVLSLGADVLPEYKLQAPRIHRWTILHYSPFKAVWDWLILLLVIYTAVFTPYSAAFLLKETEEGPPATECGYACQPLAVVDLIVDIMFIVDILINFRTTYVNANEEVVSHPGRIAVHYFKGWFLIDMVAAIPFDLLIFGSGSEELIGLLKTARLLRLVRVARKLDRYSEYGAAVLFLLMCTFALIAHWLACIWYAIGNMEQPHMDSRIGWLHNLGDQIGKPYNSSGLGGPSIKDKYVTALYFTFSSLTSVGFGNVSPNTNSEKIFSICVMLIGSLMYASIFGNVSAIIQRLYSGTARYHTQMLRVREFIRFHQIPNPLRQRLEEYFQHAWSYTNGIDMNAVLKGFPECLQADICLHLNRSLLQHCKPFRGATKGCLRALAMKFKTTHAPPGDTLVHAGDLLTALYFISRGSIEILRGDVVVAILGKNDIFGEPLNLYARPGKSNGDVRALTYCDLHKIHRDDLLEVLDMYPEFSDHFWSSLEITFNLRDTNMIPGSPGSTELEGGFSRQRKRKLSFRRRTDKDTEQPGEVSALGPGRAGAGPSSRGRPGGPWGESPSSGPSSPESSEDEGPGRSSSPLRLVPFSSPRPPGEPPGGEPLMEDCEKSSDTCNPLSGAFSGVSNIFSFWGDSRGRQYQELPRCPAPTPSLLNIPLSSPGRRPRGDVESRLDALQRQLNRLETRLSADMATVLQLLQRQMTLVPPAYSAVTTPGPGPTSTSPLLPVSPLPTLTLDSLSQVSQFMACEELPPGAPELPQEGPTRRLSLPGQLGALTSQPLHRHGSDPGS

Row | Compound | hERG current change (%, negative = inhibition) at 10uM
1 | Cc1ncc(CO)c(/C=N/Nc2cccc(Cl)n2)c1O.Cl | 8.89%
2 | Cc1csc(SC(C)C(=O)Nc2ccc3c(c2)OCCO3)n1 (centres unmarked) | 6.25%
3 | O=C(C1CCCN(Cc2ccc3c(c2)OCO3)C1)N1CCCC1.O=C(O)C(=O)O (centres unmarked) | 9.26%
4 | O=C(NCC1CCN(Cc2ccccc2F)CC1)Nc1cccc(Br)c1 | -43.2%
5 | COc1ccc(C(=O)C2CCCN(Cc3ccc4nonc4c3)C2)c(OC)c1 (centres unmarked) | -66.7%
6 | O=C(Nc1ccc(Oc2ccccc2)nc1)C1CCCCN1Cc1ccc(O)cc1 (centres unmarked) | -25.2%
7 | COc1ccc(OC)c(N2CC(O)(c3ccccc3)[N+]3=C2SCCC3)c1.[Br-] (centres unmarked) | -72.6%
8 | O=C(CN1C(=O)NC2(CCCCC2)C1=O)N1CCN(S(=O)(=O)c2ccccc2)CC1 | 13.8%
9 | CSc1ccc(/C=N/NC(=O)CN2CCN(Cc3ccccc3)CC2)cc1 | -74.6%
10 | CCn1c(SCC(=O)Nc2cc(C)on2)nc2c(c1=O)SC(C)C2 (centres unmarked) | -4.2%
11 | c1ccc(NCc2cccnc2)cc1 | 12.1%
12 | O=C(c1ccc2nc(-c3ccco3)c(-c3ccco3)nc2c1)N1CCN(c2ccccc2)CC1 | -15.4%
13 | CCCCCn1c(N2CCCC2)nc2c1c(=O)n(C)c(=O)n2C | -9.54%
14 | O=C(O)c1ccc(Cl)c(S(=O)(=O)N(Cc2ccccc2)c2ccc(F)cc2)c1 | 13.9%
15 | CC(C)N1CCC(N2CCN(Cc3ccc4nsnc4c3)CC2CCO)CC1 (centres unmarked) | -8.62%
16 | COc1ccccc1C(=O)COC(=O)CSC(C)C(=O)Nc1cc(C)on1 (centres unmarked) | -13.7%
17 | CCCNC(=O)c1onc(CSc2nc3ccccc3[nH]2)c1C(=O)NCCC | -35.7%
18 | CC(C)C(c1nnnn1Cc1ccco1)N1CCN(C2CCCC2)CC1.Cl (centres unmarked) | -3.68%
19 | O=C(O)C(=O)O.O=S(=O)(c1ccc(Cl)cc1)N(CCCN1CCOCC1)Cc1cccs1 | -63.7%
20 | CC(=O)c1cc(Cc2csc(C(C)=O)c2)cs1 | 2.75%
21 | Cc1ccc(C)c(N2CCN(C(=O)c3ccc4nc(-c5ccco5)c(-c5ccco5)nc4c3)CC2)c1 | 21.1%
22 | CCN(CC(=O)Nc1cc(Cl)ccc1C)C(=O)CCOc1ccccc1C | 18.4%
23 | Cc1cc(=O)oc2cc(Oc3ccc([N+](=O)[O-])cc3C(F)(F)F)ccc12 | -15%

Row | Compound | hERG current change (%, negative = inhibition) at 10uM
24 | CC(=O)c1ccc(S(=O)(=O)Nc2ccc(C(=O)N(C)CC(=O)Nc3cccc(C)c3C)cc2)cc1 | 14.5%
25 | CC(=O)NCc1ccc(S(=O)(=O)NC(C)CCc2ccccc2)cc1 (centres unmarked) | 13.3%
26 | O=C(Nc1ccc(Cl)cc1)C1CCCN(C2=NS(=O)(=O)c3ccccc32)C1 (centres unmarked) | -60%
27 | COCCCn1c(SCC(=O)Nc2oc(C)c3c(C)n[nH]c(=O)c23)nc2sc3c(c2c1=O)CCC3 | -49.7%
28 | COc1ccc(NC(=O)c2noc(C(C)C)c2[N+](=O)[O-])cc1 | 6.44%
29 | CC(Sc1cnc2ccccc2n1)C(=O)O (centres unmarked) | 15.9%
30 | CCc1ccc(-c2cc(C)no2)cc1S(=O)(=O)N1CCN(c2ccc(F)cc2)CC1 | 7.09%
31 | COc1ccc2c(c1)c1nc3ccccc3nc1n2Cc1ccc(OC(C)C)c(OC)c1 | -0.905%
32 | CCOC(=O)C1CCN(CCC(=O)Nc2ccccc2)CC1 | -19.7%
33 | CCOc1ccc(N2C(=O)CC(N3CCC(O)(c4ccc(Br)cc4)CC3)C2=O)cc1 (centres unmarked) | -49.1%
34 | Cc1ccc(CNC(=O)c2ccccc2-n2cnnn2)cc1 | 9.73%
35 | O=C(c1ccco1)N1CCN(S(=O)(=O)c2ccc3c(c2)OCCO3)CC1 | -0.283%
36 | CCOC(=O)C1CCN(S(=O)(=O)c2ccc3c4c2CC(=O)N4CC(C)S3)CC1 (centres unmarked) | -57.1%
37 | C=CCSc1ncnc2sc(C)c(C)c12 | 9.87%
38 | CS(=O)(=O)O.O.Oc1ccc2c3c1O[C@H]1c4oc5ccccc5c4C[C@@]4(O)[C@@H](C2)N(CC2CC2)CC[C@]314 | -76.9%
39 | CCOc1ccc(N2CC(C(=O)Nc3nnc(Cc4ccccc4)s3)CC2=O)cc1 (centres unmarked) | 4.73%
40 | COC(=O)CCCC1=CC2=CC(=O)C(C)(OC(=O)c3cccs3)C(=O)C2=CN1CCc1c[nH]c2ccccc12 (centres unmarked) | 15%
41 | C=CCc1ccc(OCC(O)CN2CCN(Cc3ccccc3)CC2)c(OC)c1.Cl (centres unmarked) | -77%
42 | Cc1cc(C)nc(/N=C2\NC(=O)CC(C(=O)O)N2c2ccc(Cl)cc2)n1 (centres unmarked) | 14.9%
43 | COc1ccccc1C(CNC(=O)C(C)(C)Oc1ccc(Cl)cc1)N1CCCC1 (centres unmarked) | -45.1%
44 | COc1cc(NC(=O)C2=C(C)OCCS2)c(Cl)cc1C(=O)NCCN(C)C | -3.65%
45 | Cc1c(CCO)c(=O)n(-c2ccccc2)n1S(=O)(=O)c1ccc(F)cc1 | 1.37%
46 | S=C(CN1CCCC1=S)N1CCOCC1 | 17.3%

Row | Compound | hERG current change (%, negative = inhibition) at 10uM
47 | CCN1CCc2c(C#N)c(NCc3ccccc3)nc(N(CC)CC)c2C1 | -68.5%
48 | O=[N+]([O-])C(C1CCS(=O)(=O)C1)C1CCS(=O)(=O)C1 (centres unmarked) | 11.9%
49 | N#CC(C#N)C(c1ccsc1)c1c(-c2ccccc2)[nH][nH]c1=O (centres unmarked) | -3.36%
50 | COc1ccc(CCC(C)NCC2CCCCC2)cc1 (centres unmarked) | -14.9%
51 | CC(C)C(=O)NNC(=O)CSc1ncnc2c1cnn2-c1ccccc1Cl | 9.5%
52 | C=CCSc1nc2ccccc2n2cnnc12 | -18.5%
53 | Cc1cc(C)c(CN2CCC(n3nccc3NC(=O)c3ccccc3Cl)CC2)cc1C | -50.8%
54 | CC1(C)Cc2c(cnn2-c2ccccc2)C(NC(=O)CCc2ccncc2)C1 (centres unmarked) | -68.8%
55 | CC(C)(Oc1ccc(Cl)cc1)C(=O)NCC(c1ccco1)N1CCCCC1 (centres unmarked) | -20.2%
56 | O=C(C1=C[C@H](c2csc3ccccc23)C[C@H](OCc2ccc(CO)cc2)O1)N1CCN(Cc2ccc3c(c2)OCO3)CC1 | 12.4%
57 | O=C(CNC(=O)c1ccc(OC(F)F)cc1)NCc1ccccn1 | -70.9%
58 | Cn1c2c(c(=O)n(C)c1=O)C(CC(=O)Nc1ccccc1)C(=O)N2 (centres unmarked) | 2.49%
59 | CC(Cc1ccccc1Sc1ccccc1O)N(C)C.Cl (centres unmarked) | -18.9%
60 | COc1ccc(NC(=O)C2CCN(C(=O)c3ccco3)CC2)c(OC)c1 | 22.3%
61 | CCCSc1cc(N2CCCC2)nc(-c2ccccc2)n1 | 15.5%
62 | COc1cc(CN2CCCCC2)ccc1OCc1ccccc1.O=C(O)C(=O)O | -35.1%
63 | CC(C)CC(NC(=O)CCCNC(=O)CCC(=O)OC1O[C@H]2OC3(C)CC[C@H]4[C@H](C)CCC(C1C)C24OO3)C(=O)O (some centres unmarked) | 1.34%
64 | CCCn1c(NC(=O)c2ccccc2Br)nc2ccccc21 | 16.2%
65 | CSc1ccc(CN(C)CC(=O)N(C)CC(=O)Nc2ccccc2Br)cc1 | -56.9%
66 | COc1cccc(SCC2(O)CCN(C(=O)c3ccc(Cl)cc3)CC2)c1 | -69%
67 | O=C(NCc1ccc(F)cc1)C1CCCN1S(=O)(=O)c1ccccc1C(F)(F)F (centres unmarked) | -13.4%
68 | COc1cccc(C(=O)C2CCCN(C(=O)CCc3scnc3C)C2)c1 (centres unmarked) | -12.7%
69 | Cc1ccc(N2CC(C(=O)N3CCC(C(=O)Nc4nnc(C(C)C)s4)CC3)CC2=O)cc1 (centres unmarked) | 10.7%

Row | Compound | hERG current change (%, negative = inhibition) at 10uM
70 | COc1ccccc1Cn1c(=S)[nH]c2ccccc2c1=O | 32.7%
71 | COc1ccccc1C(=O)Nc1ccnn1C1CCN(C(=O)C(C)(C)C)CC1 | -50.4%
72 | CCc1ccc(N(CC(=O)NC(C)(C)C)C(=O)CNC(=O)c2cccs2)cc1 | 15.5%
73 | O=C(COC(=O)c1cc(-c2ccccc2)nc2ccccc12)Nc1ccc2c(c1)OCO2 | 10.7%
74 | COc1ccc(-n2nnnc2/C(=C/N(C)C)C(=O)c2ccccc2)cc1 | -4.92%
75 | O=C(NCCN1CCOCC1)C(=O)NCc1ccc2c(c1)OCO2 | 22.8%
76 | CN(C)Cc1ccccc1Sc1ccc(Br)cc1 | -15.6%
77 | CCN(CC)S(=O)(=O)c1cc(C)ccc1SC | 12.1%
78 | Oc1c(-c2cc(-c3ccco3)[nH]n2)ccc2ccccc12 | 13.7%
79 | Cc1ccc(N(C(=O)c2nsc(Cl)c2Cl)C(C(=O)NC2CCCC2)c2ccc(O)cc2)cc1C (centres unmarked) | 9.52%
80 | NC(=O)c1ccccc1NC(=O)CSc1cn[nH]n1 | 13.2%
81 | Cc1ccc(-c2cc(-c3ccc(C)cc3)[n+](-c3ccc(C(=O)O)cc3)c(-c3ccc(C)cc3)c2)cc1.[O-][Cl+3]([O-])([O-])[O-] | 26.5%
82 | CC12CCC3c4ccc(O)cc4CCC3C1CC(O)C2O (centres unmarked) | 19.5%
83 | CCN(CC(=O)Nc1c(F)cccc1F)C(=O)CSc1nc2ccccc2o1 | -1.64%
84 | CC1Cc2ccccc2N1C(=O)COC(=O)C1(c2ccccc2F)CCCC1 (centres unmarked) | -5.21%
85 | Cc1ccccc1OCCCCn1c(CO)nc2ccccc21 | -45.1%
86 | CCc1ccc(NC(=O)CSc2nc(=O)n(CCCN3CCOCC3)c3c2CCC3)cc1 | -40%
87 | O=[N+]([O-])c1ccc(S(=O)(=O)NCCN2CCOCC2)cc1 | 11.2%
88 | O=C(CSc1ccc(Br)cc1)N1CCN(C(=O)c2ccco2)CC1 | -62.4%
89 | Cc1ccc(NC(=O)CNC(=O)c2ccc3c(c2)OCO3)nc1 | 1.63%
